Compounds with a hit are over-represented: about 3.6% of the library has one in this group of screens.
BJeLR viability: MLPCN primary cell-based screen for lethality selective to Ras in HRASV12 cells; BJeLR (HRASV12) viability, CellTiter-Glo ATP luminescence, 48 h; inhibition, % (concentration not given with the values); 300,000 compounds, 0.17% hits; in the data active = inhibition above about 50%; inconclusive = no clear call, values can overlap the other calls
BoNT-F LC inh: BoNT/F light chain protease inhibitors, primary screen, biochemical, flow cytometry, MLPCN library; Botulinum neurotoxin type F light chain protease (Clostridium botulinum); Multiplex microsphere protease cleavage assay; inhibition, % at 10 µM; 360,000 compounds, 0.22% hits; in the data active = inhibition above about 35%, passing the limit was not always enough; inconclusive = no clear call, values can overlap the other calls; also: plate controls were buffer without enzyme for full effect and enzyme alone for no effect
Anthrax LF prot: Bacillus anthracis LF protease inhibitors, primary screen, biochemical, multiplex microsphere, MLPCN library | inhibition, % at 10 µM | Lethal factor (Bacillus anthracis), P15917 | multiplex microsphere protease cleavage assay | 360,000 compounds, 0.12% hits | AID 588501, 2011; also: plate controls were buffer without enzyme for full effect and enzyme alone for no effect
Target sequence (P15917 whole entry, looked up): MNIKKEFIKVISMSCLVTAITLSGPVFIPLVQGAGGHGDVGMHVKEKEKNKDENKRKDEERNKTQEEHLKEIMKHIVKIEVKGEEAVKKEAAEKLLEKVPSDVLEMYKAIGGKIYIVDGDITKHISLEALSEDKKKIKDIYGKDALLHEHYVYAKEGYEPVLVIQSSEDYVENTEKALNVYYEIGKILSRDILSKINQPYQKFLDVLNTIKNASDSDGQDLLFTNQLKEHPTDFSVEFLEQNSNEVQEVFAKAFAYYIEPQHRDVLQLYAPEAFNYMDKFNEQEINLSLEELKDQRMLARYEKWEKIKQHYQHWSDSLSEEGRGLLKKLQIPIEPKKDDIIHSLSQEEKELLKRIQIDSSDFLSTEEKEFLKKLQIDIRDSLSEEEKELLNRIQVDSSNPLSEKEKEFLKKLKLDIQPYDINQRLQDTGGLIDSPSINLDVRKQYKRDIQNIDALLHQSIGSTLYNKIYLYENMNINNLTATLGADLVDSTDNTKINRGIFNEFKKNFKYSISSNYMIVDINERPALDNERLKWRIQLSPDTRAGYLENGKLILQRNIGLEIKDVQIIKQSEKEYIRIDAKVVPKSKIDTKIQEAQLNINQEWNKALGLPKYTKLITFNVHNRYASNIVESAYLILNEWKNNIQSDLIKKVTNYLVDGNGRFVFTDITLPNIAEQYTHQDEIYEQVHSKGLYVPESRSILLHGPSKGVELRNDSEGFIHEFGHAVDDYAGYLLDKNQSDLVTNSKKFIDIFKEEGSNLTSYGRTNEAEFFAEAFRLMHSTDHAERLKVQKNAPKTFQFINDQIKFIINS
BoNT A protease: BoNT/A light chain protease inhibitors, primary screen, biochemical, flow cytometry, MLPCN library. AID 588499, 2011. Botulinum neurotoxin type A light chain protease (Clostridium botulinum A str. ATCC 3502). inhibition, % at 10 µM. multiplex microsphere protease substrate cleavage. 360,000 compounds, 0.17% hits; also: plate controls were buffer without enzyme for full effect and enzyme alone for no effect
Bead autofluor: compound fluorescence in toxin protease inhibitor counterscreen | 360,000 compounds, 3.1% hits | fluorescence intensity (test concentration not listed) | compound autofluorescence counterscreen, microsphere flow cytometry; stronger effect = higher value; in the data active = fluorescence intensity above about 16000; inconclusive = no clear call, values can overlap the other calls
3CLpro inhibitor: SARS-CoV 3CLpro protease inhibitors, primary screen, biochemical, quenched FRET. Replicase polyprotein 1ab (Severe acute respiratory syndrome coronavirus), P0C6X7. recombinant SARS-CoV 3CLpro, quenched FRET peptide cleavage. inhibition, % at 6 µM. 290,000 compounds, 0.14% hits; in the data active = inhibition above about 12%
* = called active by the depositor; ? = inconclusive; . = no result shown. Rule as the data show it, unless noted: active = inhibition above about 30%; inconclusive = no clear call, values can overlap the other calls; inactive = below that.

SMILES	BJeLR viability	BoNT-F LC inh	Anthrax LF prot	BoNT A protease	Bead autofluor	3CLpro inhibitor
O=C(CN1C(=O)NC2(CCCC2)C1=O)Nc1nc2c(F)cc(F)cc2s1	7	0	8	2	5766	.
CCOc1cc2c(cc1OCC)C(c1ccc(OC)cc1)N(c1ccccc1)C(=O)C2 (configuration not stated)	-1	8	0	1	7148	2
O=S(=O)(c1cc(Cl)ccc1Cl)N1CCNCC1	-4	-11	-2	-5	20984*	7
CCC(=NCc1cc(OC)cc(OC)c1)c1c(O)n(C)c(=O)n(C)c1=O	14	-2	-5	?	24024*	0
Cc1ccc(-c2cc(Cc3ccccc3)c(=O)[nH]n2)cc1	0	0	6	0	4275	1
CC1CC(c2ccccc2)n2nc(NC(=O)c3ccco3)nc2N1 (configuration not stated)	8	?	0	2	3609	-3
CCN(Cc1ccccc1)C(=O)Cn1c(=O)n(CC(=O)NCc2ccco2)c(=O)c2sccc21	4	1	-9	0	21886*	-11
CN(C)c1ccc(-c2csc(C(C)(O)c3cccc(F)c3)n2)cc1 (configuration not stated)	.	-4	-4	-1	2924	.
CCN(CC)CCN1C(=O)c2ccccc2NC1c1ccc(C)cc1 (configuration not stated)	12	2	-4	?	23099*	2
CC(=NCc1cccnc1)c1c(O)n(-c2ccccc2)c(=O)[nH]c1=O	5	-4	-3	-2	20066*	-1
CCC(CC)C(=O)Nc1cccc(C(=O)Nc2ccc(S(N)(=O)=O)cc2)c1	-1	-5	-6	-1	3823	1
Cc1ccc(C(=O)Nc2nnc(S(=O)(=O)N3CCN(c4ccc(F)cc4)CC3)s2)cc1	-11	2	-2	0	4189	0
C=C(C)C(C)(C#CCN1CCCC1)OC(C)=O (configuration not stated)	2	2	1	2	18876*	-2
O=C1c2cccnc2C(=O)N1C1CCCCC1	4	2	-1	2	21393*	-4
COc1ccc(C(=O)NCc2ccc(N3CCN(C)CC3)cc2)cc1	-5	31	23	4	3554	-7
COc1ccc(C2(CNC(=O)c3ccc(OC)c([N+](=O)[O-])c3)CCOCC2)cc1OC	-11	4	0	?	21598*	6
CCOc1ccc(-c2csc(NC(=O)C3CCCO3)n2)cc1 (configuration not stated)	0	-3	-1	-2	21480*	-2
COc1cc(C(=O)N/N=C(\c2ccccc2)c2ccccn2)cc(OC)c1OC	4	-7	-2	-1	2161	4
CCOC(=O)C1C(c2ccc([N+](=O)[O-])cc2)C2C(=O)NN=C2CC1(C)O (configuration not stated)	5	-6	10	0	5632	-1
Cc1ccc(C(=O)CN2C(=O)NC3(CCCCCC3)C2=O)c(C)c1	-9	?	4	0	?	.
O=C(Cc1ccc(-n2c(=S)[nH]c3ccccc3c2=O)cc1)N1CCN(c2ccccc2)CC1	-3	-2	-6	-1	22575*	2
COc1ccc(C=C2c3ccccc3C(=O)c3ccccc32)c(OC)c1	53*	?	-7	-3	4419	-2
Cc1noc(C)c1C(=O)OCC(=O)Nc1ncc(Cl)c(C)c1Cl	.	0	9	0	3727	.
CCN(CC)C(=O)CSc1nc2cc3c(cc2c(=O)n1CCCC(=O)NCc1ccc(OC)cc1)OCO3	8	-6	1	0	3718	-1
Cc1ccc(C(C)C)c(OCC(=O)OCC(=O)NC2CCS(=O)(=O)C2)c1 (configuration not stated)	-6	11	1	4	4479	.
SMILES	BJeLR viability	BoNT-F LC inh	Anthrax LF prot	BoNT A protease	Bead autofluor	3CLpro inhibitor
COc1ccccc1CNC(=O)CN1C(=O)NC2(CCCc3ccccc32)C1=O (configuration not stated)	.	4	4	3	8565	.
Cn1cnnc1SCC(=O)NCCc1ccccc1	-5	-6	-3	-3	23752*	-3
CC(=O)/C(=N/Nc1ccccc1)N1CCOCC1	-3	3	-2	2	22407*	-1
CCn1c(SCC(=O)NC2CC2)nnc1-c1cccs1	.	7	2	3	7427	.
Cc1nc(NCC2CCCO2)c2oc3ccccc3c2n1 (configuration not stated)	1	4	0	3	21375*	2
CCn1c(SCC(=O)N2CCCC(C)C2)nnc1-c1ccc(S(=O)(=O)N2CCN(C)CC2)cc1 (configuration not stated)	-8	-2	-6	0	5786	0
CC(C)Cc1ccc(C(C)C(=O)N2CCOCC2)cc1 (configuration not stated)	-2	3	0	?	22712*	-2
CCOC(=O)C(=O)c1c(-c2ccc(C)cc2)nc2ccccn12	-7	1	-9	0	3953	0
C[C@@H]1CN([C@H](C)CO)C(=O)c2cc(NS(=O)(=O)c3cn(C)cn3)ccc2O[C@@H]1CN(C)S(C)(=O)=O	.	-8	-8	-1	3689	.
O=C(COc1ccccc1Br)NCc1ccccn1	-28	1	-1	0	22895*	6
O=C(Nc1ccc(N2CCOCC2)cc1)c1cccc(S(=O)(=O)N2CCCCCC2)c1	8	5	0	1	3868	1
CN1C(=O)Cc2cc(S(=O)(=O)Nc3ccc(Cl)cc3)ccc21	6	10	-1	2	3802	6

Assay outcomes as filed in PubChem BioAssay.
